Several values for one entry are separate records, joined by “and”; a condition that tells them apart may be missing. Equal values may be shown once. Records with an inconclusive call do not appear. Activity calls are given as the source filed them. Unless noted, the call rests on the fitted dose curve; in most records, active means well fitted curve in the direction sought with a large enough effect in the repeat runs; inconclusive means weak or mixed curves; inactive means no such curve, though single readings can be large; an effect the other way counts as inactive or inconclusive.
Columns and labels:
[1] = biological target: Luciferin 4-monooxygenase (Photinus pyralis) (UniProt P08659); assay: qHTS assay to identify small molecule inhibitors of firefly luciferase (AID 1224835); further: nearly all actives have a fitted effect of over 25% in size
Chain of Luciferin 4-monooxygenase (Photinus pyralis) (P08659 whole entry, looked up): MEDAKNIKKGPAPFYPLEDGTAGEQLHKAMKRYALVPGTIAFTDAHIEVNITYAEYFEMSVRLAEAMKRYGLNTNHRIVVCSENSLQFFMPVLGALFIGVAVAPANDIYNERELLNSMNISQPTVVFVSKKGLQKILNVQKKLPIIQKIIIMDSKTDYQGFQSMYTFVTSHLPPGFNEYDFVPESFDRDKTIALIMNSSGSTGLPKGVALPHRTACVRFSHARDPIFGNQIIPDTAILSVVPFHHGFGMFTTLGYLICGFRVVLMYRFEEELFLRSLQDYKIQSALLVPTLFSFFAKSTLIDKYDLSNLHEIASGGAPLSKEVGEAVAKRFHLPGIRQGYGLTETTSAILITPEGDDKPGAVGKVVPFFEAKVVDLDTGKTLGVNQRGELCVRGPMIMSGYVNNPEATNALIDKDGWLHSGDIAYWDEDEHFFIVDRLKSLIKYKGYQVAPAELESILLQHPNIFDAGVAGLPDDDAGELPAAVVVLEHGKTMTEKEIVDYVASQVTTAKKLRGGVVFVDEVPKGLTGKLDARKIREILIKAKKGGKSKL
Summary of the method: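 Inhibition of purified Photinus luciferase is measured by luminescence. Substrate levels (D-luciferin, ATP) sit at their KM values. Each compound is tested in a concentration series.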

[2] = qHTS assay to identify small molecule agonists of the constitutive androstane receptor (CAR) signaling pathway - cell viability counter screen (AID 1224836); further: nearly all actives have a fitted effect of over 45% in size
Summary of the method: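 Compound titrations (15 concentrations) went onto HepG2-CYP2B6-hCAR cells 4 h after seeding, alongside PK11195 at a final 0.75 uM; a 23 h, 37 C/5% CO2 incubation preceded CellTiter-Fluor viability measurement.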

[3] = qHTS assay to identify small molecule antagonists of the constitutive androstane receptor (CAR) signaling pathway - cell viability counter screen (AID 1224837); further: nearly all actives have a fitted effect of over 45% in size
Summary of the method: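 To flag cytotoxic false antagonists, HepG2 hCAR/CYP2B6-2.2kb cells were treated 23 hr with 15-concentration compound series and 50 nM CITCO at 37 C/5% CO2; CellTiter-Fluor fluorescence was the measured end point.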

[4] = biological target: Nuclear receptor subfamily 1 group I member 3 (Homo sapiens) (UniProt Q14994); assay: qHTS assay to identify small molecule antagonists of the constitutive androstane receptor (CAR) signaling pathway (AID 1224838);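 further: HepG2 cells stably expressing hCAR with CYP2B6 luciferase reporter stimulated by CITCO; nearly all actives have a fitted effect of over 40% in size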
Chain of Nuclear receptor subfamily 1 group I member 3 (Homo sapiens) (Q14994 whole entry, looked up): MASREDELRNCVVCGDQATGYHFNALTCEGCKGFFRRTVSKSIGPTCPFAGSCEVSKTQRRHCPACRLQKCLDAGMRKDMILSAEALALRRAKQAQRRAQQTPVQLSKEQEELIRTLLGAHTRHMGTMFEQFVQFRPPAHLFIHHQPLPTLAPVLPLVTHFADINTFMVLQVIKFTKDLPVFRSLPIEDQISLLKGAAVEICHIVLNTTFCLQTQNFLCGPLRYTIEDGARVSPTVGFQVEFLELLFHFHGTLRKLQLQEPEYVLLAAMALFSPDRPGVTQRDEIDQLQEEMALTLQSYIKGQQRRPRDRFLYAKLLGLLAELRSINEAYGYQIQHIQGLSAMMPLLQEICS
Summary of the method: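 Human hepatoma HepG2 cells expressing hCAR and a CYP2B6 promoter (2.2 kb) luciferase construct; compound titration (15 points) with 50 nM CITCO final, 24 h at 37 C/5% CO2; luminescence via ONE-Glo after 30 min at room temperature.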

[5] = biological target: Nuclear receptor subfamily 1 group I member 3 (Homo sapiens) (UniProt Q14994); assay: qHTS assay to identify small molecule agonists of the constitutive androstane receptor (CAR) signaling pathway (AID 1224839);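 further: HepG2 cells stably carrying human CAR and a CYP2B6 luciferase reporter; nearly all actives have a fitted effect of over 15% in size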
Summary of the method: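 In this screen, CAR-driven CYP2B6 promoter activity is measured by luminescence in HepG2-CYP2B6-hCAR cells after 24 h with test compounds and 0.75 uM PK11195 (final concentration).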

[6] = qHTS assay to identify small molecule antagonists of the estrogen related receptor signaling pathway with the pleiotropic PPARgamma coactivator (PGC) from Tox21 10K library - cell viability counter screen (AID 1224840; active means well fitted cell-killing curve with a large enough effect in the repeat runs, not every such curve was filed as active; further: nearly all actives have a fitted effect of over 40% in size)
Summary of the method: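 Seeded PGC/ERR cells (2,000/well, 6 h, 37 C/5% CO2) get compound by pin tool; 17.5 h incubation at 37 C; CellTiter-Fluor added, 30 min, fluorescence measured.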

[7] = qHTS assay to identify small molecule antagonists of the estrogen related receptor signaling pathway with the pleiotropic PPARgamma coactivator (PGC) from Tox21 10K library (AID 1224841; call rule not given here; further: actives are mostly falling curves and most rising ones were filed inactive; nearly all actives have a fitted effect of over 50% in size)
Summary of the method: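 Test chemicals dissolved in DMSO were applied to pre-incubated (6 h) PGC/ERR cells at 2,000 cells/well for an 18 h, 37 C treatment; reporter luminescence was then read using One-Glo.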

[8] = biological target: Thyrotropin receptor (Homo sapiens) (UniProt P16473); assay: qHTS assay to identify small molecule agonists of the thyroid stimulating hormone receptor (TSHR) signaling pathway (AID 1224843; calls by dose curve; further: nearly all actives have a fitted effect of over 45% in size)
Chain of Thyrotropin receptor (Homo sapiens) (P16473 whole entry, looked up): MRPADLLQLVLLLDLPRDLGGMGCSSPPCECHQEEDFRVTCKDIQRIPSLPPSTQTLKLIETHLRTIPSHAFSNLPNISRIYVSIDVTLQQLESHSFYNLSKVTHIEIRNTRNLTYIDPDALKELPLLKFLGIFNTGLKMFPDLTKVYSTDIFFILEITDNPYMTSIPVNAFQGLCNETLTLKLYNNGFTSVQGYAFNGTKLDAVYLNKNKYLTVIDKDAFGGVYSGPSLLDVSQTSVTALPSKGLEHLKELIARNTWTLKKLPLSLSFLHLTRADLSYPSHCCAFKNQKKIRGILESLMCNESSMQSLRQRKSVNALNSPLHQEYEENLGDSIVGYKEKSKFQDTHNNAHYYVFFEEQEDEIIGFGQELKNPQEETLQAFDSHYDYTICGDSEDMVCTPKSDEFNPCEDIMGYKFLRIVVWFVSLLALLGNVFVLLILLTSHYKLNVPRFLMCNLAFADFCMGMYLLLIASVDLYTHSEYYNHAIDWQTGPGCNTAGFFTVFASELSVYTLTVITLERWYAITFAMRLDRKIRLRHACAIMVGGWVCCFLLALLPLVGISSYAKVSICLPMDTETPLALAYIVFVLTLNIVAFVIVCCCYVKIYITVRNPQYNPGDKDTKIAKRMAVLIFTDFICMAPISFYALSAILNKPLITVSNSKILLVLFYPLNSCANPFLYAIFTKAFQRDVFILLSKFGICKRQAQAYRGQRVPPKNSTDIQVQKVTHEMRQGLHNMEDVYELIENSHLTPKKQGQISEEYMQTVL
Summary of the method: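 A cell-based cAMP HTRF format was run in TSHR-transfected HEK293 cells, 800 per well. Treatment: 30 min, room temperature. Detection: 1 h with labelled cAMP and anti-cAMP cryptate. Concentration-response over 15 points, three replicates.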

[9] = qHTS assay to identify small molecule agonists of the hypoxia (HIF-1) signaling pathway - cell viability counter screen (AID 1224844; calls by dose curve; further: nearly all actives have a fitted effect of over 50% in size)
Summary of the method: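 HRE-bla ME-180; 0.5% dFBS; cpd 17 h, 37C, 5% CO2; CellTiter-Glo lum., 30 min RT, post-FRET read, same wells.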

[10] = qHTS assay to identify small molecule agonists of H2AX (AID 1224845; active means well fitted activation curve with a large enough effect in the signal ratio in the repeat runs, not every such curve was filed as active; the % refers to the signal ratio)
Summary of the method: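 Phospho-H2AX Ser139 measured by HTRF (ex 320 nm; em 665 and 620 nm) after 24 hr antibody incubation. Compounds, 15 concentrations, 0.76% DMSO, were applied to CHO-K1 cells for 3hr at 37C before lysis.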

[11] = qHTS assay to identify small molecule agonists of the hypoxia (HIF-1) signaling pathway (AID 1224846; active means well fitted activation curve with a large enough effect in the signal ratio in the repeat runs, not every such curve was filed as active; the % refers to the signal ratio)
Summary of the method: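 Reporter induction in HRE-bla ME-180 cells is taken as agonism: cells sit 5 hrs after plating, receive compounds or DMSO only, incubate 17 hrs at 37C under 5% CO2, and are loaded with CCF4-AM for beta-lactamase FRET measurement.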

[12] = qHTS assay to identify small molecule antagonists of the estrogen related receptor (ERR) signaling pathway from Tox21 library (AID 1224848); further: nearly all actives have a fitted effect of over 50% in size
Summary of the method: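 ERR cell line, 2,000 cells/well. 6 h settle, then compound (DMSO) added; 18 h at 37 C; ONE-Glo luminescence after 30 min RT.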

[13] = qHTS assay to identify small molecule agonists of the estrogen related receptor (ERR) signaling pathway from Tox21 library (AID 1224849; calls by dose curve; further: nearly all actives have a fitted effect of over 15% in size); details: ERR reporter cell line, ONE-Glo luciferase, 18 h
Summary of the method: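 Tox21 compounds tested for ERR agonism in an NTP reporter cell line: 18 h treatment at 37 C, then ONE-Glo luminescence.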

[14] = qHTS RealTime-Glo MT Cell Viability Assay in HepG2 cells - 24 hour (AID 1224867); further: nearly all actives have a fitted effect of over 50% in size
Summary of the method: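 HepG2 suspension premixed with RealTime-Glo reagents is plated at 600 cells per well and left 5 h at 37 C/5% CO2. Compounds in DMSO then go in, and bioluminescence reflecting viable cell number is recorded over 40 h.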

[15] = qHTS RealTime-Glo MT Cell Viability Assay in HEK293 cells - 32 hour (AID 1224868)
Summary of the method: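 Reads taken at 0, 8, 16, 24, 32 and 40 h from the same wells. HEK293 cells (600/well) carried RealTime-Glo reagents from seeding, with compound added after a 5 h settle at 37 C.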

[16] = A CellTox Green Cytotoxicity Assay to monitor cytotoxicity in HEK293 cells - 0 hour (AID 1224869); further: nearly all actives have a fitted effect of over 50% in size
Summary of the method: (§1)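 Tox21 screen in HEK293: membrane-impermeant cyanine dye fluoresces on binding dead-cell DNA; compound pinned 5 h post-seeding, plates held at 37 C, signal read repeatedly through 40 h.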

[17] = qHTS RealTime-Glo MT Cell Viability Assay in HepG2 cells - 40 hour (AID 1224870); further: nearly all actives have a fitted effect of over 50% in size
Summary of the method: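 Real-time viability: cells seeded at 600 per well together with NanoLuc and cell-permeant prosubstrate, compounds added after 5 h incubation. Luminescence tracked at 0, 8, 16, 24, 32 and 40 h of exposure.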

[18] = A CellTox Green Cytotoxicity Assay to monitor cytotoxicity in HEK293 cells - 40 hour (AID 1224871); further: nearly all actives have a fitted effect of over 45% in size
Summary of the method: as §1

[19] = qHTS assay to identify small molecule agonists of H2AX - cell viability counter screen (AID 1224847; calls by dose curve; further: top concentration of the series differs between compounds; nearly all actives have a fitted effect of over 30% in size)
Summary of the method: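 Read-out: CellTiter-Glo luminescence, 30 min RT. Cells: wild-type CHO-K1, 1000/well, 10% FBS, plated overnight at 37C. Treatment: 15 concentrations, 3 hr, 37C, 0.76% DMSO.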

[20] = qHTS assay to identify small molecule agonists of the estrogen related receptor signaling pathway with the pleiotropic PPARgamma coactivator (PGC) from Tox21 10K library (AID 1224842); further: nearly all actives have a fitted effect of over 15% in size
Summary of the method: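 Luminescence from One-Glo (30 min, room temperature) measured after PGC/ERR cells had 18 h at 37 C with pinned compound (23 nL in DMSO). Cells had been seeded at 2,000 per well and pre-incubated 6 h.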
On the % scale 0 is the no-effect control and ±100 the full control effect.

C1CCC(SSC2CCCCC2)CC1
inactive: Potency [1] | Potency [2] | Potency [3] | Potency [4] | Potency [5] | Potency [6] | Potency [7] | Potency [8] | Potency [9] | Potency [10] | Potency [11] | Potency [12] | activity change, positive = activation ([13]; at 92.4 µM (top of the series)) 5.57% | Potency [14] | Potency [15] | Potency [16] | Potency [17] | Potency [18]

CCN(CCN)c1cccc(C)c1
inactive: Potency [1] | Potency [2] | Potency [3] | Potency [4] | Potency [5] | Potency [6] | Potency [7] | Potency [8] | Potency [9] | Potency [10] | Potency [11] | Potency [19] | activity change, positive = activation ([13]; at 92.4 µM (top of the series)) -29% and -22.9% | Potency [14] | Potency [15] | Potency [17] | Potency [18]

CN(C)Cc1ccccc1O
inactive: Potency [1] | Potency [2] | Potency [3] | Potency [4] | Potency [5] | Potency [6] | Potency [7] | Potency [20] | Potency [8] | Potency [9] | Potency [10] | Potency [11] | Potency [12] | activity change, positive = activation ([13]; at 92.4 µM (top of the series)) 0.52% | Potency [14] | Potency [15] | Potency [16] | Potency [17] | Potency [18]

Nc1ccc(C(=O)O)c(O)c1
inactive: Potency [1] | Potency [2] | Potency [3] | Potency [4] | Potency [5] | Potency [6] | Potency [7] | Potency [20] | Potency [8] | Potency [9] | Potency [10] | Potency [19] | activity change, positive = activation ([13]; at 42.5 µM (top of the series)) -27.4% | Potency [14] | Potency [15] | Potency [17] | Potency [18]

Cc1ccc(C(=O)O)cc1
inactive: Potency [1] | Potency [2] | Potency [3] | Potency [4] | Potency [5] | Potency [6] | Potency [7] | Potency [8] | Potency [9] | Potency [10] | Potency [11] | Potency [19] | Potency [12] | activity change, positive = activation ([13]; at 92.4 µM (top of the series)) -0.305% | Potency [14] | Potency [15] | Potency [16] | Potency [17] | Potency [18]

CC1(C)[C@@H](O)CC[C@]2(C)[C@H]3C(=O)C=C4[C@@H]5C[C@@](C)(C(=O)O)CC[C@]5(C)CC[C@@]4(C)[C@]3(C)CC[C@@H]12
inactive: Potency [1] | Potency [2] | Potency [3] | Potency [4] | Potency [5] | Potency [6] | Potency [7] | Potency [20] | Potency [8] | Potency [10] | Potency [12] | activity change, positive = activation ([13]; at 92.4 µM (top of the series)) 3.52% | Potency [14] | Potency [15] | Potency [17] | Potency [18]
